Among all 5,500 compounds or so, about 2,000 (36%) were called active. Not shown: some 18% with an inconclusive outcome. Rule as the data show it: active = normalized growth mostly below about 0.91 (no sharp cut-off); inconclusive = no clear call, values can overlap the other calls; inactive = mostly above about 0.92. The list shows a part of the results.
Assay: chemical genetic growth profiling, strain panel (AID 1159580);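 also: tested at 20 µM; growth read once vehicle control cultures reached saturation at 30 °C; 1 = growth at the plate median or of vehicle wells; lower values mean less growth of the strain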
Conditions: S. cerevisiae deletion strains, growth OD

Measured: normalized growth

CC(=O)Oc1cc2c(c(C)c1OC(C)=O)CC1OC13C2(C)CCC1(C)C2CC(C)(C(=O)O)CCC2(C)CCC13C (configuration not stated)
inactive: locus YAL021C, strain ccr4, stronger effect = lower value 0.988 | locus YAL026C, strain drs2, stronger effect = lower value 1.04 | locus YAL030W, strain snc1, stronger effect = lower value 1.01 | locus YBL061C, strain skt5, stronger effect = lower value 1.04 | locus YBR009C, strain hhf1, stronger effect = lower value 1 | locus YBR021W, strain FUR4, stronger effect = lower value 0.99 | locus YBR023C, strain chs3, stronger effect = lower value 1.01 | locus YBR171W, strain sec66, stronger effect = lower value 1.02 | locus YBR229C, strain ROT2, stronger effect = lower value 1.01 | locus YBR231C, strain swc5, stronger effect = lower value 1.04 | locus YBR279W, strain paf1, stronger effect = lower value 1.02 | locus YCL011C, strain gbp2, stronger effect = lower value 1.01 | locus YCL016C, strain dcc1, stronger effect = lower value 1 | locus YCL029C, strain bik1, stronger effect = lower value 1.03 | locus YCL069W, strain vba3, stronger effect = lower value 1.03 | locus YCR088W, strain abp1, stronger effect = lower value 1.01 | locus YDL005C, strain med2, stronger effect = lower value 1.02 | locus YDL035C, strain GPR1, stronger effect = lower value 0.993 | locus YDL040C, strain nat1, stronger effect = lower value 1.02 | locus YDL074C, strain BRE1, stronger effect = lower value 1.02 | locus YDL101C, strain DUN1, stronger effect = lower value 1.01 | locus YDL185W, strain tfp1, stronger effect = lower value 1.04 | locus YDL192W, strain arf1, stronger effect = lower value 1.02 | locus YDR001C, strain nth1, stronger effect = lower value 1.01 | locus YDR069C, strain doa4, stronger effect = lower value 1.01 | locus YDR101C, strain arx1, stronger effect = lower value 1.03 | locus YDR137W, strain rgp1, stronger effect = lower value 1.02 | locus YDR159W, strain sac3, stronger effect = lower value 1.05 | locus YDR162C, strain NBP2, stronger effect = lower value 1 | locus YDR195W, strain ref2 1.02 | locus YDR297W, strain sur2, stronger effect = lower value 1.02 | locus YDR318W, strain mcm21, stronger effect = lower value 1.02 | locus YDR334W, strain swr1, stronger effect = lower value 1.01 | locus YDR335W, strain msn5, stronger effect = lower value 1.02 | locus YDR388W, stronger effect = lower value 1.02 | locus YDR392W, strain spt3, stronger effect = lower value 0.919 | locus YDR502C, strain sam2, stronger effect = lower value 1.01 | locus YEL003W, strain gim4, stronger effect = lower value 1.01 | locus YEL037C, strain rad23, stronger effect = lower value 1.01 | locus YEL061C, strain CIN8 (second series), stronger effect = lower value 1.02 | locus YEL061C, strain CIN8, stronger effect = lower value 1.01 | locus YER015W, strain faa2, stronger effect = lower value 1.02 | locus YER016W, strain bim1, stronger effect = lower value 1.02 | locus YER110C, stronger effect = lower value 1.03 | locus YER111C, strain swi4, stronger effect = lower value 1 | locus YER155C, strain BEM2 (second series), stronger effect = lower value 1.01 | locus YER155C, strain BEM2, stronger effect = lower value 0.99 | locus YER167W, strain BCK2, stronger effect = lower value 1.01 | locus YFR010W, strain ubp6, stronger effect = lower value 1.03 | locus YGL078C, strain dbp3, stronger effect = lower value 0.99 | locus YGL086W, strain mad1, stronger effect = lower value 1.02 | locus YGL167C, strain pmr1, stronger effect = lower value 1 | locus YGL173C, strain kem1, stronger effect = lower value 1.02 | locus YGL227W, strain vid30, stronger effect = lower value 1.02 | locus YGL240W, strain doc1, stronger effect = lower value 1.02 | locus YGL248W, strain PDE1, stronger effect = lower value 0.999 | locus YGL253W, strain hxk2, stronger effect = lower value 1.03 | locus YGR135W, strain pre9, stronger effect = lower value 1.03 | locus YGR252W, strain gcn5, stronger effect = lower value 0.989 | locus YHR013C, strain ard1, stronger effect = lower value 1.01 | locus YHR027C, strain rpn1, stronger effect = lower value 1.01 | locus YHR030C, strain SLT2, stronger effect = lower value 1.02 | locus YHR079C, strain IRE1 (second series), stronger effect = lower value 1.04 | locus YHR094C, strain hxt1, stronger effect = lower value 1.04 | locus YHR129C, strain ARP1, stronger effect = lower value 1.01 | locus YHR142W, strain chs7, stronger effect = lower value 1.01 | locus YHR200W, strain rpn10, stronger effect = lower value 1.04 | locus YIL066C, strain RNR3, stronger effect = lower value 0.998 | locus YIL073C, strain SPO22, stronger effect = lower value 1.02 | locus YIL125W, strain kgd1, stronger effect = lower value 1.01 | locus YIR030C, strain dcg1, stronger effect = lower value 1.04 | locus YJL092W, strain hpr5, stronger effect = lower value 1.02 | locus YJL095W, strain BCK1 (second series), stronger effect = lower value 1.03 | locus YJL095W, strain BCK1, stronger effect = lower value 0.998 | locus YJL115W, strain asf1, stronger effect = lower value 1.01 | locus YJL129C, strain trk1, stronger effect = lower value 1.02 | locus YJL134W, strain LCB3, stronger effect = lower value 1.01 | locus YJL154C, strain vps35, stronger effect = lower value 1.01 | locus YJL164C, strain tpk1, stronger effect = lower value 0.989 | locus YJL166W, strain qcr8, stronger effect = lower value 1.01 | locus YJL168C, strain set2, stronger effect = lower value 1.03 | locus YJL187C, strain SWE1 (second series), stronger effect = lower value 0.992 | locus YJR043C, strain POL32, stronger effect = lower value 1 | locus YKL009W, strain mrt4, stronger effect = lower value 0.927 | locus YKL068W, stronger effect = lower value 1.03 | locus YKL085W, strain MDH1 (second series), stronger effect = lower value 1 | locus YKL085W, strain MDH1, stronger effect = lower value 1 | locus YKL160W, strain elf1, stronger effect = lower value 1 | locus YKL190W, strain CNB1, stronger effect = lower value 1 | locus YKR001C, strain vps1, stronger effect = lower value 0.993 | locus YKR026C, strain gcn3, stronger effect = lower value 1.02 | locus YKR091W, strain srl3, stronger effect = lower value 1.01 | locus YLL001W, strain dnm1, stronger effect = lower value 1.03 | locus YLL026W, stronger effect = lower value 1.01 | locus YLL041C, strain sdh2, stronger effect = lower value 1.01 | locus YLR027C, strain aat2, stronger effect = lower value 1.01 | locus YLR039C, strain RIC1, stronger effect = lower value 0.893 | locus YLR058C, strain SHM2, stronger effect = lower value 1 | locus YLR102C, strain apc9, stronger effect = lower value 1.03 | locus YLR221C, strain rsa3, stronger effect = lower value 1.03 | locus YLR258W, strain gsy2, stronger effect = lower value 1.02 | locus YLR262C, strain YPT6 (second series), stronger effect = lower value 1.02 | locus YLR262C, strain YPT6, stronger effect = lower value 0.853 | locus YLR268W, strain sec22, stronger effect = lower value 1.04 | locus YLR320W, strain mms22, stronger effect = lower value 1.03 | locus YLR330W, strain CHS5, stronger effect = lower value 1.01 | locus YLR342W, strain FKS1 (second series), stronger effect = lower value 1 | locus YLR342W, strain FKS1, stronger effect = lower value 1.02 | locus YLR357W, strain rsc2, stronger effect = lower value 1.01 | locus YLR370C, strain arc18, stronger effect = lower value 1.01 | locus YLR371W, strain rom2, stronger effect = lower value 1.05 | locus YLR384C, strain iki3, stronger effect = lower value 1 | locus YLR418C, strain cdc73, stronger effect = lower value 1 | locus YML016C, strain PPZ1, stronger effect = lower value 1.01 | locus YML032C, strain rad52, stronger effect = lower value 1.03 | locus YML120C, strain ndi1, stronger effect = lower value 1.02 | locus YML124C, strain tub3, stronger effect = lower value 1.02 | locus YMR058W, strain fet3, stronger effect = lower value 1.03 | locus YMR078C, strain ctf18, stronger effect = lower value 1.04 | locus YMR125W, strain sto1, stronger effect = lower value 0.985 | locus YMR129W, stronger effect = lower value 1.01 | locus YMR205C, strain PFK2, stronger effect = lower value 0.988 | locus YMR223W, strain ubp8, stronger effect = lower value 1.05 | locus YMR231W, strain pep5, stronger effect = lower value 1.01 | locus YMR263W, strain SAP30, stronger effect = lower value 1.01 | locus YMR307W, strain GAS1, stronger effect = lower value 0.949 | locus YNL067W, strain RPL9B, stronger effect = lower value 1 | locus YNL071W, strain lat1, stronger effect = lower value 1.01 | locus YNL153C, strain GIM3, stronger effect = lower value 1 | locus YNL209W, strain ssb2, stronger effect = lower value 0.994 | locus YNL233W, strain BNI4, stronger effect = lower value 1.02 | locus YNL248C, strain rpa49, stronger effect = lower value 1.06 | locus YNL250W, strain rad50, stronger effect = lower value 1.02 | locus YNL271C, strain bni1, stronger effect = lower value 1.03 | locus YNL298W, strain CLA4, stronger effect = lower value 0.994 | locus YNL307C, strain MCK1, stronger effect = lower value 1.03 | locus YNL322C, strain KRE1 (second series), stronger effect = lower value 0.994 | locus YNR049C, strain mso1, stronger effect = lower value 1.04 | locus YNR052C, strain pop2, stronger effect = lower value 1.01 | locus YOL006C, strain TOP1, stronger effect = lower value 0.964 | locus YOL012C, strain htz1 1.11 | locus YOL147C, strain pex11, stronger effect = lower value 1.04 | locus YOR001W, strain rrp6, stronger effect = lower value 1.02 | locus YOR061W, strain CKA2, stronger effect = lower value 1.02 | locus YOR069W, strain VPS5, stronger effect = lower value 1.01 | locus YOR070C, strain gyp1, stronger effect = lower value 1.04 | locus YOR080W, strain dia2, stronger effect = lower value 1.02 | locus YOR083W, strain WHI5, stronger effect = lower value 1.01 | locus YOR106W, strain vam3, stronger effect = lower value 1.01 | locus YOR136W, strain idh2, stronger effect = lower value 1.02 | locus YOR144C, strain elg1, stronger effect = lower value 1.03 | locus YOR184W, strain ser1, stronger effect = lower value 0.994 | locus YOR265W, strain rbl2, stronger effect = lower value 1.01 | locus YOR270C, strain vph1, stronger effect = lower value 1.05 | locus YOR290C, strain snf2, stronger effect = lower value 0.994 | locus YOR316C, strain cot1, stronger effect = lower value 1.03 | locus YPL051W, strain arl3, stronger effect = lower value 1.02 | locus YPL055C, strain LGE1, stronger effect = lower value 1.01 | locus YPL078C, strain atp4, stronger effect = lower value 0.99 | locus YPL106C, strain sse1, stronger effect = lower value 1.03 | locus YPL240C, strain hsp82, stronger effect = lower value 1.01 | locus YPL241C, strain CIN2, stronger effect = lower value 1 | locus YPR119W, strain clb2, stronger effect = lower value 1.02 | locus YPR141C, strain kar3, stronger effect = lower value 1.02 | locus YPR163C, strain tif3, stronger effect = lower value 1.04 | locus YPR167C, strain met16, stronger effect = lower value 1.02 | strain wtn01, stronger effect = lower value 1.01

From PubChem BioAssay AID1159580 (chemical genetic matrix, 2015)
